Screening data (PubChem)
In the library only some 0.61% were active in any assay of this set; here they are far more common.
TcdB GH inh = inhibitors of Clostridioides difficile toxin B glycohydrolase | AID 652162 | inhibition, % at 9.99 µM | actives 0.24% (n = 350,000) | TcdB glycohydrolase enzymatic assay, plate reader | P18177; in the data active = inhibition above about 10%
Vc quorum ag-1 = inducers of Vibrio cholerae quorum light production without autoinducers; V. cholerae BH1578 lux reporter, luminescence, 6 h; activation, % at 18.7 µM; actives 0.16% (n = 350,000); in the data active = activation mostly above about 9.7%, no sharp cut-off
BioA inh = blocks M. tuberculosis BioA enzyme activity. inhibition, % at 9.99 µM. purified M. tuberculosis BioA enzyme, plate reader. actives 0.096% (n = 360,000); in the data active = inhibition above about 40%
FadD28 binding = M. tuberculosis FadD28 bisubstrate binding inhibition. FadD28 bisubstrate probe binding, fluorescence polarization. inhibition, % at 12.5 µM. actives 0.22% (n = 360,000); in the data active = inhibition above about 8.5%, passing the limit was not always enough
Yp Topo-I inh = Y. pestis Topo-I inhibition via cleavage products; Y. pestis Topo-I cleavage product accumulation, plate reader; activity, % at 10 µM; actives 0.064% (n = 360,000); AID 504884; in the data active = activity above about 50%, passing the limit was not always enough
Vc quorum ag-2 = induces V. cholerae light production without autoinducers | shares compounds with Vc quorum ag-1 | V. cholerae BH1578 lux reporter, luminescence, 6 h | activation, % at 50 µM | 620 tested, under 10 active; call rule not given here
HeLa tox = kills HeLa cells within 24 hours | shares compounds with Vc quorum ag-1 | HeLa viability, CellTiter-Glo ATP luminescence | activity change, negative = cytotoxicity, % at 35 µM | 25 tested, under 10 active;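 active = signal drop with fitted half-maximal concentration at or below twice the highest valid dose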
An asterisk follows results filed as active; i = inactive; nt = no result shown; + = active, no number.

SMILES	TcdB GH inh	Vc quorum ag-1	BioA inh	FadD28 binding	Yp Topo-I inh	Vc quorum ag-2	others
CCN(CC)c1ccc(CNc2nnnn2C)cc1	-2.9	+	0.7	-0.5	-6.7	i
Oc1ccccc1N=N/C(=N/Nc1ccccc1O)c1ccccc1	5.1	-0.5	-1.6	-0.3	-3.0	nt
C[C@@H]1CN([C@@H](C)CO)C(=O)c2cc(C#CCC3CCCC3)cnc2O[C@@H]1CN(C)S(=O)(=O)c1cccs1	nt	nt	1.8	nt	nt	nt
Cc1ccc(C)c(S(=O)(=O)Nc2ccc(-n3cnnn3)cc2)c1	nt	36.7*	0.1	0.5	-2.1	-0.1
CCc1cc(-c2n[nH]c(C)c2-c2nc3ccccc3s2)c(O)cc1OCC(=O)NN	-0.1	-0.4	nt	-3.1	-11.0	nt
CC(C)C#Cc1ccc([C@@H]2[C@H](C#N)N(C(=O)CN(C)C)[C@H]2CO)cc1	-0.3	nt	0.1	nt	nt	nt
Cc1ccccc1CC1(CO)CCCN(C(=O)c2ccccc2Cl)C1 (stereo not given)	1.1	i	nt	-1.4	28.9	nt
O=C(CCNC(=O)c1ccc(Cl)cc1)NCC(c1ccco1)N1CCCCC1 (stereo not given)	1.7	14.3	-1.3	-0.8	15.0	0.1
COC(=O)Cn1nc(-c2ccccc2)c2ccccc21	nt	12.5	0.1	-2.3	10.7	0.0
Cn1cnc(S(=O)(=O)N2C[C@@H](O)COC[C@@H]3O[C@@H](CC(=O)NCc4cc(F)cc(F)c4)CC[C@H]32)c1	-1.1	nt	0.3	nt	nt	nt
CCCn1nnnc1NCc1cccc(Cl)c1	3.5	-0.7	-1.8	-0.8	1.2	nt
C[C@@H]1CCCCO[C@@H](CN(C)C(=O)c2ccccc2)[C@H](C)CN([C@H](C)CO)C(=O)c2cc(NC(=O)c3ccccc3)ccc2O1	2.1	nt	-1.6	nt	nt	nt
O=C1NC(=O)/C(=C/c2ccc(-c3cccc([N+](=O)[O-])c3)o2)S1	1.2	i	-2.3	-1.3	-4.5	nt
CCN1CCCC1CNC(=O)c1cc(OC)c(OC)c(OC)c1 (stereo not given)	nt	3.2	-2.4	0.3	5.0	0.8
CO[C@H]1CN(C)C(=O)c2cc(NC(=O)Nc3c(C)noc3C)ccc2OC[C@H](C)N(CC2CC2)C[C@H]1C	0.0	nt	1.0	nt	nt	nt
O=C(Oc1ccc(=O)n(-c2ccccc2)n1)c1cccc(Cl)c1	nt	25.0*	-1.1	-5.2	-5.4	0.3
COC(C(=O)Nc1ccccc1C(=O)N1CCOCC1)c1ccccc1 (stereo not given)	-0.4	10.8	-1.2	-0.7	3.4	-0.3
Clc1ccc2nc(-c3ccccc3)c(Cc3ccccc3)n2c1	3.3	-0.6	-0.8	-6.8	45.0	nt
C[C@H]1CN([C@@H](C)CO)C(=O)c2ccccc2-c2ccccc2CO[C@H]1CN(C)Cc1ccc(F)cc1	1.7	nt	2.4	nt	nt	nt
Cn1cnc(CCNC(=O)C[C@H]2CC[C@@H]3[C@H](COC[C@H](O)CN3C(=O)Nc3ccc(C(F)(F)F)cc3)O2)c1	nt	nt	-0.7	nt	nt	nt
CN(C1CCCCC1)S(=O)(=O)CCNC(=O)c1ccccc1	-0.3	14.3	-0.5	-0.6	13.2	0.3
CC(C)NC(=O)N(C)C[C@@H]1OCCCC[C@@H](C)Oc2ccc(NS(=O)(=O)c3ccccc3)cc2C(=O)N([C@@H](C)CO)C[C@H]1C	0.0	nt	-2.1	nt	nt	nt
NC(=O)CSc1nnc2n(N)c(=O)c3ccccc3n12	1.2	i	0.4	-1.9	8.7	nt
CC(C)Oc1ccc(OCCCN2CCCCCC2)cc1	nt	14.3	-0.9	-4.7	2.3	0.0
CCn1nnnc1NCc1cccn1C	nt	-0.3	-0.8	-1.4	2.2	nt	HeLa tox=-1.3
SMILES	TcdB GH inh	Vc quorum ag-1	BioA inh	FadD28 binding	Yp Topo-I inh	Vc quorum ag-2	others
CNC[C@H]1Oc2ccc(NC(=O)NC(C)C)cc2CC(=O)N([C@H](C)CO)C[C@H]1C	-0.1	nt	1.3	nt	nt	nt
Cc1ccc2nc(SCc3nnc(-c4ccccc4Br)o3)[nH]c2c1	nt	12.5	0.7	-6.1	7.7	0.3
CCCN(C)C[C@@H]1Oc2ncc(-c3cccc(F)c3)cc2C(=O)N([C@H](C)CO)C[C@@H]1C	-0.1	nt	-0.8	nt	nt	nt
CN(C)C(=O)c1cccc(-c2ccc(C3[C@H]4CNC[C@@H]3N4Cc3cc(F)ccc3F)cc2)c1 (stereo not given in full)	0.1	nt	nt	nt	nt	nt
CCN(C(=O)COC(=O)c1cc(-c2ccccc2)nc2ccc(Br)cc12)C1CCS(=O)(=O)C1 (stereo not given)	0.6	i	nt	-1.3	-4.6	nt
Cc1noc(C)c1NC(=O)N(C)C[C@@H]1Oc2c(NS(C)(=O)=O)cccc2C(=O)N([C@H](C)CO)C[C@H]1C	-5.3	nt	-12.5	nt	nt	nt
CCC1(CC)NC(=O)N(CC(=O)OCC(=O)NC(=O)c2ccc(Cl)cc2)C1=O	-0.7	-0.4	nt	0.3	-3.6	nt
COc1ccccc1NC(=O)COc1ccc2c(c1)OCO2	-2.2	104.5*	-1.0	-1.7	-6.2	212.5
CCCn1nnnc1NCc1ccc(SC)cc1	-4.7	nt	-1.1	-3.0	-2.5	i
Cc1ccc(-c2cc(C(=O)N3N=C(C(F)F)CC3(O)C(F)F)c3ccccc3n2)cc1C (stereo not given)	nt	12.5	0.5	-5.7	0.2	0.1
CCCn1nnnc1NCc1ccc(OC)cc1OC	0.6	+	3.4	-0.7	-1.4	i
O=C(Nc1cccc(Cl)c1)N(CCCN1CCOCC1)Cc1ccccc1F	1.2	-0.2	15.0	-4.6	2.2	nt
O=C(/C=C/c1ccc(F)cc1)OCC(=O)c1ccc[nH]1	1.9	0.8	-2.1	-0.6	7.8	nt
CCCn1nnnc1NCc1ccc(N(CC)CC)cc1	-1.1	nt	0.8	-3.4	-2.9	i	HeLa tox=-3.4
O=C(C1CCCC1)N1CC[C@@H]2[C@H]1c1cc(C3=CCCCC3)ccc1N[C@@H]2CO	-0.2	nt	nt	nt	nt	nt
C[C@@H]1CN([C@@H](C)CO)C(=O)c2cccc(NS(=O)(=O)c3ccc(Cl)cc3)c2O[C@H]1CN(C)Cc1ccc(Cl)c(Cl)c1	1.0	nt	1.3	nt	nt	nt
C[C@@H]1CN([C@H](C)CO)C(=O)c2cc(NC(=O)C3CC3)ccc2O[C@H]1CN(C)S(=O)(=O)c1cccs1	-0.8	nt	11.6	nt	nt	nt
O=C(O)CCCn1nc(-c2ccccc2)c2ccccc21	0.7	-0.2	-0.3	0.1	4.4	nt
COC(=O)Cc1c(C)c2ccc(OC(=O)c3ccccc3)cc2oc1=O	nt	12.5	-1.9	0.4	-3.1	0.2
COc1cc(NC(=O)Cc2cccs2)ccc1-n1cnnn1	nt	19.9	nt	0.8	-4.9	5.1
CCN(C(=O)COc1ncnc2ccc(Br)cc12)C1CCS(=O)(=O)C1 (stereo not given)	nt	16.7*	-0.8	-3.1	-7.5	-1.3
O=C(Nc1cc(F)ccc1F)N[C@H]1C=C[C@H](CC(=O)N2CCc3ccccc3C2)O[C@H]1CO	-0.9	nt	nt	nt	nt	nt
O=C(c1cnccn1)N1CC(=O)N2[C@H](CO)[C@H](c3ccc(C#CC4CCCC4)cc3)[C@@H]2C1	0.1	nt	nt	nt	nt	nt
COc1ccc(N2CCN(CC(=O)Nc3c(C)cc(C)cc3C)CC2)cc1	nt	12.5	-1.4	-1.1	2.7	0.4
Cc1noc(C)c1C(=O)OCC(=O)c1c[nH]c2ccccc12	nt	12.5	1.4	-3.3	2.7	0.2
CCC1(CC)NC(=O)N(CC(=O)OCC(=O)NC(=O)c2ccccc2OC)C1=O	0.3	14.3	0.2	-2.6	-9.0	0.0
COc1ccc(OCC(=O)Nc2ccccc2OC)cc1	-0.2	28.6*	1.0	-1.4	1.9	175.4
